Screening results deposited in PubChem by National Center for Advancing Translational Sciences (NCATS).
A selection: hits, their analogues and other compounds. The true share with any hit is near 3.3%.
PLK1 PBD inh: qHTS for Inhibitors of PLK1-PDB (polo-like kinase 1 - polo-box domain): Primary Screen. Plk1 PBD binding of FITC phosphopeptide, fluorescence polarization. Serine/threonine-protein kinase PLK1 (Homo sapiens), P53350. 2.8% of 360,000 active. Potency, µM, for inactives: max response, negative = inhibition, hits mostly inhibitors. AID 720504, 2013; further: potency means the concentration at half of the fitted maximal effect; series mostly up to about 57 µM; nearly all actives have a fitted effect of over 65% in size
USP1 inh: Inhibitors of USP1/UAF1: Primary Screen; recombinant USP1/UAF1, Ub-Rhodamine cleavage fluorescence; Potency, µM (series often up to 57.1 µM), inactives show at the top dose activity change, negative = inhibition, hits mostly inhibitors; 0.23% of 390,000 active; AID 743255, 2014; further: potency means the concentration at half of the fitted maximal effect; nearly all actives have a fitted effect of over 60% in size
Target sequence (O94782 whole entry, looked up): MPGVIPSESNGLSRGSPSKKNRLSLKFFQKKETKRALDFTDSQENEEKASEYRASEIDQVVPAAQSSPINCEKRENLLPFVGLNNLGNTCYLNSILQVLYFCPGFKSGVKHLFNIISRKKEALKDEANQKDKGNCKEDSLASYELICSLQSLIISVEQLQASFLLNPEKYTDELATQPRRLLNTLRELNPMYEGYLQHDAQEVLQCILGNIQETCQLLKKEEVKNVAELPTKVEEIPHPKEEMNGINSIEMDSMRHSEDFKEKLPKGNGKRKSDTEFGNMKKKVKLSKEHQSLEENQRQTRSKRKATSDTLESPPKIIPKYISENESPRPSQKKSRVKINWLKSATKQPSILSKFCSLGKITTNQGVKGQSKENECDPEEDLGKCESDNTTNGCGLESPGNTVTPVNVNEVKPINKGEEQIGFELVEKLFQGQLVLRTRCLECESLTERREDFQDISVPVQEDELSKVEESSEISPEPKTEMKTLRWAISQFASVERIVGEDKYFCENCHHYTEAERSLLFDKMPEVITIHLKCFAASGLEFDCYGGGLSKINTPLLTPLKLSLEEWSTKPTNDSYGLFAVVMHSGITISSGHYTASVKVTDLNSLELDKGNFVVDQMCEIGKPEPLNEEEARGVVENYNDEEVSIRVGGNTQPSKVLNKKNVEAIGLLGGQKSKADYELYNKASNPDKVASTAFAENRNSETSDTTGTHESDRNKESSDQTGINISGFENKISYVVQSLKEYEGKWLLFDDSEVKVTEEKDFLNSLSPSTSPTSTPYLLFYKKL
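USP1/UAF1 complex (1 nM) preincubated 15 min at room temperature with compound, then Ub-Rho substrate (150 nM final) added. Kinetic fluorescence at 480/540 nm over 6 reads at 60 s intervals; 50 mM HEPES pH 7.8, 0.5 mM EDTA, 0.1 mg/ml BSA, 1 mM TCEP, 0.01% Tween-20.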
USP2a inh: qHTS Assay for Inhibitors of Ubiquitin-specific Protease USP2a Using CHOP2 as the Reporter | USP2 core, Ub-CHOP2 coupled fluorogenic reporter, 485/531 | 0.01% of 330,000 active | Ubiquitin carboxyl-terminal hydrolase 2 (Homo sapiens), O75604 | Potency, µM (series often up to 38.3 µM), inactives show at the highest dose activity change, negative = inhibition, actives largely listed as inhibitors;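 further: potency means the concentration at half of the fitted maximal effect; plate controls were DMSO wells for no effect and full inhibition by NEM control for full effect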
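Deubiquitinase activity read as fluorescence (485/531 nm) after Ub-CHOP2 cleavage activates the enterokinase reporter on its substrate; USP2 core 10nM, Ub-CHOP2 and substrate 25nM each, 30min compound preincubation then 60min RT; data normalized to NEM, curves fitted.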
PI5P4Ka inh: qHTS for Inhibitors of phosphatidylinositol 5-phosphate 4-kinase (PI5P4K). Phosphatidylinositol 5-phosphate 4-kinase type-2 alpha (Homo sapiens), P48426. PI5P4Kalpha enzyme, ADP-Glo luminescence, 60 min; active compounds read low. max response, %. 1.2% of 330,000 active; active means max response of -50% or lower; inconclusive means between -30% and -50%; inactive means -30% or higher; further: value at the top dose of about 77 µM
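Compounds were pin-transferred onto PI5P4Kalpha and substrate in HEPES pH 7.4 buffer with EGTA, CHAPS and 5% DMSO. ATP (5 microM final) started the reaction, which ran 60 minutes at room temperature before ADP-Glo detection.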
WRN helicase inh: qHTS for Inhibitors of WRN Helicase; Bifunctional 3'-5' exonuclease/ATP-dependent helicase WRN (Homo sapiens), Q14191; WRN helicase unwinding, fluorescent forked duplex, kinetic; Potency, µM (top dose mostly 114 µM), for the others: at the top dose activity change, negative = inhibition, most hits filed as inhibitors; 0.46% of 360,000 active; further: potency means the concentration at half of the fitted maximal effect; nearly all actives have a fitted effect of over 55% in size
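Fluorescence dequenching readout, ex 525 nm/em 598 nm, kinetic mode: forked duplex DNA (100 nM final) with adjacent fluorophore and quencher unwound by WRN (20 nM final) with 2 mM ATP. Compound preincubation 15 min, room temperature.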
* marks the source's active call; other numbers are inactive results; ? = inconclusive; nt = no result shown; ! = not active in a repeat; [ ] = dose if it differs, or a comment. Unless noted, the call rests on the fitted dose curve; in most records, active means well fitted curve in the direction sought with a large enough effect; inconclusive means small, poorly fitted or top-dose-only effect, or another doubt; inactive means no such curve, though single readings can be large; an effect the other way counts as inactive or inconclusive. Unless noted, on the % scale 0 is the no-effect control and ±100 the full control effect.

SMILES	PLK1 PBD inh	USP1 inh	USP2a inh	PI5P4Ka inh	WRN helicase inh
Cc1cc(Nc2ccccc2F)n2nc(Cc3ccc(Cl)cc3)nc2n1	nt	-15%	nt	nt	nt
Cc1cc(C)cc(OC(=O)CS(=O)c2ccc(C(F)(F)F)cc2[N+](=O)[O-])c1 (stereo unspecified)	?	-20%	-2%	23	-31%
N#Cc1c(-c2ccco2)cc(-c2ccccn2)nc1N	-13%	2%	-1%	-67*	-43%
O=C(CCn1ccc2cc(S(=O)(=O)N3CCCC3)ccc21)NCc1cccc(F)c1	7.5µM*	-10%	0%	-26	5%
COc1ccc2[nH]c3c(=O)n(Cc4ccc(C(=O)N5CCC(C(N)=O)CC5)cc4)c(=S)[nH]c3c2c1	21µM*	-23%	2%	-59*	-9%
CC(=O)c1sc(N/N=C\c2c(O)ccc3ccccc23)nc1C	24%	-17%	nt	-53*	-24%
O=C(Nc1nnc(-c2ccncc2)s1)C1CCCO1 (stereo unspecified)	21µM*	-16%	1%	-12	-11%
O=C(N1CCCCC1)N1CCN(C(c2ccccc2)c2ccccc2)CC1	-6%	-16%	-7%	-1	-23%[57.1 µM]
CC1(C)CC(NNCCC#N)=CC(=[N+]2CCCC2)C1	24µM*	-16%	14%	-8	-1%[57.1 µM]
CCn1nc([N+](=O)[O-])c2c(-c3nc4ccccc4o3)c(N)n(CCCOC)c2c1=O	-15%	-25%	5%	-8	32µM*
Cc1c(Cl)cccc1NC(=O)Nc1ccc2snnc2c1	nt	-35%	nt	nt	nt
COc1ccc2c(c1)CC(C(=O)Nc1cc(Cl)ccc1C)CO2 (stereo unspecified)	nt	-13%	nt	nt	nt
Cc1cc(C(=O)CN2C(=O)NC3(CCCCC3C)C2=O)c(C)n1Cc1cccs1 (stereo unspecified)	-19%	-4%	2%	-3	0%
COc1ccccc1C(=O)c1cn(CC(=O)Nc2ccccc2F)c2nc(C)ccc2c1=O	nt	-18%	nt	nt	nt
COc1ccc(Br)cc1S(=O)(=O)N1CCOCC1	1%	-5%	-1%	11	-4%
CCOC(=O)c1sc(N2C(=O)C(O)=C(C(=O)c3ccco3)C2c2ccc([N+](=O)[O-])cc2)nc1C (stereo unspecified)	30µM*	?	nt	-80*	-9%
CC(=O)Nc1ccc(NS(=O)(=O)c2c(Cl)cccc2Cl)cc1	27µM*	-4%	9%	-3	-1%
CCCCCCc1cc2cc(S(=O)(=O)c3ccc(Cl)cc3)c(=O)oc2cc1O	-14%	?	2%	0	-9%
CC(C)CCNC(=O)Cn1nc(N2CCN(c3ccccc3)CC2)ccc1=O	nt	16%	nt	nt	nt
O=c1c(Cl)c(NCCCO)cnn1-c1nc2ccccc2[nH]1	13µM*	-19%	0%	?	-9%
COc1ccc(OC)c2sc(N(Cc3cccnc3)C(C)=O)nc12	nt	-11%	nt	nt	nt
O=C(Cc1csc(N2CCOCC2)n1)N/N=C/c1ccc(O)c(O)c1O	11µM*	-18%	2%	-60*	22µM*
Cc1cccc(Nc2nnc(SC/C(O)=C(\C#N)c3nc4ccccc4[nH]3)s2)c1	-7%	3%	-12%	-54*	-21%[57.1 µM]
COc1cccc(OC(=O)CSc2nnc(-c3cccs3)o2)c1	nt	-13%	nt	nt	nt
COC(=O)c1cc(S(=O)(=O)N2c3ccccc3CC2C)c[nH]1 (stereo unspecified)	30µM*	-5%	1%	-5	-1%
SMILES	PLK1 PBD inh	USP1 inh	USP2a inh	PI5P4Ka inh	WRN helicase inh
CCN(CC)C(=O)CSc1nc(-c2cccs2)cc(-c2cccs2)c1C#N	12µM*	-26%	-1%	-30	-6%
N#CCC(N)=C(C#N)C#N	-16%	?	1%	-76*	-14%
CC(NC(=O)Nc1ccc(O)cc1)(C(F)(F)F)C(F)(F)F	-4%	?	2%	18	-2%[57.1 µM]
N#Cc1c(-c2ccncc2)c2c([nH]c1=S)CCCC2	27µM*	2%	-2%	-60*	-19%
N=C1/C(=C\c2ccc(-c3cccc(C(=O)O)c3)o2)C(=O)N=C2SC=C(c3ccccc3)N12	?	-13%	0%	-98*	40µM*
COc1ccc(NC(=O)N2CCN(C(=O)Nc3ccc(OC)cc3)CC2)cc1	-11%	-11%	0%	15	-4%
COc1ccc(OC)c(NC(=O)C2CCCN(S(=O)(=O)c3cccc4nsnc34)C2)c1 (stereo unspecified)	3.4µM*!	2%	0%	?	-12%
C1CN=C(NC23CC4CC(CC(C4)C2)C3)C1	30µM*	-2%	-1%	-6	-4%
COc1cc(CNCc2ccco2)ccc1OCc1ccccc1	-16%	-1%	0%	nt	-1%
Cc1ccc(/C=C/C(=O)NCCc2c[nH]c3ccccc23)o1	-18%	-16%	0%	0	-6%
CN(C)CCN(Cc1ccccc1)S(=O)(=O)c1ccc2[nH]c(=O)ccc2c1	nt	-23%	nt	nt	nt
Cc1c(Cl)cccc1N1CC(C)(C)C1=O	27µM*	-9%	0%	-13	-3%
O=C(Nc1cc(Br)c(O)c(Br)c1)c1cccc(NC(=O)c2ccco2)c1	-17%	-18%	-1%	-30	-17%
COC1=C/C(=C/c2c(N)n3cc(C)sc3nc2=O)C=CC1=O	67%	-16%	9%	-81*	-12%
COC(=O)CCc1nc2ccccc2nc1OC	1%	3%	1%	2	-4%
O=C(CSc1nnc(C2COc3ccccc3O2)o1)N1CCCC1 (stereo unspecified)	21µM*	-8%	2%	-19	-15%
O=C(CN1CCc2ccccc21)NC(=O)NCc1ccccc1	27µM*	-7%	-3%	-5	11%[57.1 µM]
CCN1CCN(C(=S)c2ccc(OC)cc2)CC1	9.5µM*	-2%	2%	-17	-23%
Cc1cc(C)nc(S/C=C/C(=O)c2ccccc2F)n1	4.7µM*	-6%	10%	2	?
CC(NC(=O)Cn1ccsc1=N)C12CC3CC(CC(C3)C1)C2 (stereo unspecified)	7.5µM*	-17%	3%	?	4%
Cc1ccc(-c2c(C(=O)NCCc3ccccc3)oc(=O)c3ccccc23)cc1	nt	8%	nt	nt	nt
CN1C(=O)C2(c3ccccc31)N(c1cccc(C(F)(F)F)c1)C(=O)CS2(=O)=O (stereo unspecified)	nt	-21%	nt	nt	nt
CC(C)C(C(=O)Nc1nccs1)N1C(=O)c2ccccc2C1=O (stereo unspecified)	21µM*	-6%	0%	-12	5%
Cc1cc(C(=O)N/N=C/c2ccc(O)c(O)c2O)c(C)n1-c1ccccc1	6.7µM*	-23%	-2%	-62*	-5%
